# Assay outcomes from PubChem.
# Compounds with a hit are over-represented: about 3.1% of the library has one in this group of screens.
# RAD52 anneal inh = blocks human RAD52 DNA annealing. P43351. recombinant RAD52 DNA annealing, FRET fluorescence. inhibition, % at 18.7 µM. hit rate 0.46% among 360,000;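 active = every replicate showing at least 50% inhibition; inconclusive = mean inhibition at least 50% but not in every replicate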
# Target sequence (P43351 whole entry, looked up): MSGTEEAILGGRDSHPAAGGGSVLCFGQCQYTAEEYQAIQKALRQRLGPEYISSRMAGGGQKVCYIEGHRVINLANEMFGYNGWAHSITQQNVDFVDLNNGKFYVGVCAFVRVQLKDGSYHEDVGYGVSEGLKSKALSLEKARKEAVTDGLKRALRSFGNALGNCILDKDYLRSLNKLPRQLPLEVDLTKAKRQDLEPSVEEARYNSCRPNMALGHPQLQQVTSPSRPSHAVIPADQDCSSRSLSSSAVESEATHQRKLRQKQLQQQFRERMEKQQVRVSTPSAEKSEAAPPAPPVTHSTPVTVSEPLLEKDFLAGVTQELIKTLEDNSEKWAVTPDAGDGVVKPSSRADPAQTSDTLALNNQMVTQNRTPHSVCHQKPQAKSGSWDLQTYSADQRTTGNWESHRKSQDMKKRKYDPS
# INS-1E GSIS act = GLuc luminescence reporter in INS-1E cells, primary screen for activators of glucose-dependent secretion of insulin. AID 743287. INS-1E GLuc reporter insulin secretion, 2-3 h. hit rate 0.61% among 370,000. activation, % at 16.6 µM;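 active = lowest replicate activation of at least 40%, so every replicate reaches that level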;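 also: 0% = median of neutral control wells and 100% = median of IBMX positive control wells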
# DENV2 CPE rescue = protects cells from dengue virus 2 cytopathic effect; DENV2-infected cells, cytopathic effect rescue, plate reader; CPE inhibition, % at 9.99 µM; hit rate 1.7% among 350,000; AID 651640; in the data active = CPE inhibition above about 20%, passing the limit was not always enough; inconclusive = no clear call, values can overlap the other calls; tested in BHK-21 cells;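 also: 0% = median of neutral control wells and 100% = median of positive control wells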
# dFosB act = activators of mouse delta FosB homodimer. P13346. purified delta FosB, TAMRA-CDK5 oligo fluorescence polarization; percent of positive-control signal above neutral wells. activation, % at 25 µM. hit rate 0.99% among 340,000;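 active = mean activation above about 17%, with every replicate also reaching it, limit read from the data, passing the limit was not always enough; inconclusive = only one of the two conditions met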
# RAD54 branch = RAD54 (human) branch migration inhibition; inhibition, % at 10.4 µM; hit rate 0.14% among 360,000; RAD54 Holliday junction branch migration, FAM/BHQ fluorescence;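 active = mean normalized replicate activity at least 40 and at least half of replicates scoring 40 or more; inconclusive = only one of the two criteria met; inactive = mean below 40 and under half of replicates reaching 40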;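 also: 0% = median of neutral control wells and 100% = median of positive control wells; inhibitors cause a drop in the FAM fluorescence signal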
# AF4-AF9 inh = MLL-AF4/AF9 protein interaction inhibition; P42568; AlphaScreen, biotin-AF4 peptide binding to FLAG-AF9; inhibition, % at 10 µM; hit rate 0.47% among 350,000; AID 651704;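 active = every replicate reaching a set inhibition limit, whatever the replicate mean, cut at about 25% in these data; inconclusive = mean inhibition reaches that limit but some replicates miss it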;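 also: 0% = plate neutral control median and 100% = total signal loss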
# Numbers without * were called inactive; ? = inconclusive; / = no result given; ! = a repeat was not active.
SMILES,RAD52 anneal inh,INS-1E GSIS act,DENV2 CPE rescue,dFosB act,RAD54 branch,AF4-AF9 inh
COCCNC(=O)C[C@H]1CC[C@H](NC(=O)NC2CCCC2)[C@H](CO)O1,6,-3,-5,/,12,0
CO[C@@H](CN(C)Cc1cc(F)ccc1F)[C@H](C)CN(C(=O)Nc1ccc(F)cc1)[C@H](C)CO,-7,-10,3,/,5,3
C[C@H](CO)N1C[C@H](C)[C@H](CN(C)CC2CCCCC2)OCCCC[C@H](C)Oc2ccc(NC(=O)Nc3ccc(F)cc3)cc2C1=O,3,-7,25*,/,1,3
COc1ccc(NC(=O)Nc2ccc3c(c2)C(=O)N([C@H](C)CO)C[C@H](C)[C@@H](CN(C)S(C)(=O)=O)O3)cc1,5,2,26*!,-8,-5,-1
O=C(CC1CC1)N1CC(=O)N2[C@H](CO)[C@@H](c3ccc(C#Cc4ccc(F)cc4)cc3)[C@H]2C1,-27,-25,1,/,/,-3
C[C@H](NC(=O)N(C)C[C@@H]1OCc2ccccc2-c2c(n(C)c3ccccc23)C(=O)N([C@H](C)CO)C[C@H]1C)c1ccccc1,/,-27,/,/,/,/
C[C@H]1CN([C@@H](C)CO)C(=O)Cc2cc(NC(=O)NC3CCCCC3)ccc2O[C@@H]1CN(C)Cc1ccc(C(=O)Nc2ccccc2N)cc1,24,-12,32*,/,/,-1
CCC(=O)N[C@@H]1C=C[C@@H](CC(=O)NCc2cc(F)cc(F)c2)O[C@@H]1CO,-4,1,4,/,3,-3
O=C(NCC[C@H]1CC[C@H](NS(=O)(=O)c2ccc(Cl)cc2)[C@@H](CO)O1)Nc1ccc(F)cc1,40,-8,18,/,/,27*
CCNc1ccc(C(=O)Nc2ccc3nc(C)sc3c2)cc1[N+](=O)[O-],-19,6,33*,-3,-4,2
Cc1ccc(NC(=O)c2ccc(NCCN)c([N+](=O)[O-])c2)cc1Cl,29,/,15,39*,/,8
Cc1nn(C)c(C)c1CCC(=O)N1CCCC(C(=O)c2cccc(OC(C)C)c2)C1 (stereo unspecified),-8,4,-3,-6,-2,-1
COc1ccc2c3c(n(C)c2c1)[C@@H](CO)NCC31CCN(Cc2ccc(F)cc2)CC1,/,-8,/,/,/,/
C[C@H](O)C#Cc1ccc2c(c1)O[C@H](CN(C)C(=O)CN(C)C)[C@H](C)CN([C@H](C)CO)S2(=O)=O,-7,7,42*,/,/,-3
NC(=O)c1cc2cc(Cl)ccc2oc1=Nc1cccc(C(F)(F)F)c1,-9,/,66*,-7,1,3
Cc1ccc(S(=O)(=O)Nc2ccc3c(c2)C(=O)N([C@H](C)CO)C[C@H](C)[C@@H](CN(C)CC2CCCCC2)OCCCC[C@@H](C)O3)cc1,23,-1,?,/,-1,0
C[C@H]1CCCCO[C@H](CN(C)C(=O)CCC(F)(F)F)[C@@H](C)CN([C@@H](C)CO)C(=O)c2cc(NC(=O)CCCN(C)C)ccc2O1,/,10,6,/,-9,/
O=C(NCC1OCCc2ccccc21)c1ccc(NC(=O)c2cccc(Br)c2)cc1 (stereo unspecified),/,253*,/,7,7,/
CCC(C)c1ccccc1OCCn1ccnc1 (stereo unspecified),/,48*,/,0,/,/
COc1ccc(S(=O)(=O)Nc2ccc3c(c2)C(=O)N([C@H](C)CO)C[C@H](C)[C@H](CN(C)Cc2ccccc2)O3)cc1,12,7,4,/,11,-1
O=C(NC1CCCCC1)N1CC(=O)N2[C@@H](CO)[C@@H](c3ccc(-c4cccnc4)cc3)[C@@H]2C1,61*,-3,3,/,/,-3
CC(C)CCN1C(=O)CSCC1(C)C(=O)NC(C)C (stereo unspecified),-3,43*,7,/,/,/
COc1ccc2c3c(n(C)c2c1)[C@@H](CO)N(C)CC31CCN(S(C)(=O)=O)CC1,/,10,/,/,/,/
C[C@H]1CN([C@@H](C)CO)C(=O)c2cc(C#CCc3ccccc3)cnc2O[C@@H]1CN(C)Cc1ccc(C(=O)O)cc1,-21,22,15,/,-1,13
COCC(=O)N1C[C@H](C)[C@@H](OC)CN(C)C(=O)c2ccc(NS(C)(=O)=O)cc2OC[C@@H]1C,-4,8,4,/,8,-2
SMILES,RAD52 anneal inh,INS-1E GSIS act,DENV2 CPE rescue,dFosB act,RAD54 branch,AF4-AF9 inh
COc1ccc(OC)c(C2c3[nH]c4ccccc4c3C[C@H]3C(=O)N(C4CC4)CC(=O)N23)c1 (stereo partly specified),9,-23,0,-2,-4,2
C[C@@H]1CCCCO[C@@H](CN(C)C)[C@H](C)CN([C@@H](C)CO)C(=O)c2cc(NC(=O)Nc3ccc(F)cc3)ccc2O1,/,-3,/,/,/,/
CO[C@H]1CN(C)C(=O)c2ccc(NC(=O)Nc3ccc4c(c3)OCO4)cc2OC[C@H](C)NC[C@@H]1C,-2,-9,3,/,/,/
COc1cccc(C2c3[nH]c4ccccc4c3C[C@H]3C(=O)N(C4CC4)CC(=O)N23)c1 (stereo partly specified),-11,6,9,-7,-13,1
CO[C@@H]1CC[C@H]2CCOc3ccc(C#N)cc3C(=O)N(C)CCCC(=O)N(C)C[C@H]1O2,-10,-5,1,/,-6,0
CCOC(=O)c1ccc(NC(=O)c2nc[nH]c2C(=O)NC[C@H](C)O)cc1,-3,26,80*,/,10,0
C/C=C/c1ccc([C@H]2[C@@H](CO)N(CC3CC3)[C@@H]2CNC(=O)NC(C)C)cc1,15,-2,24*,/,/,/
COc1ccc(S(=O)(=O)N2CCc3ccccc3C2)cc1OC,-1,63*,-5,3,-11,-6
C[C@@H]1CN([C@H](C)CO)C(=O)c2cc(NC(=O)CCC(F)(F)F)ccc2O[C@@H](C)CCCCO[C@@H]1CN(C)Cc1ccc(C(=O)O)cc1,-5,9,8,/,6,-2
COc1cccc(/C=N/NC(=O)C(=O)N/N=C/c2cccc(OC)c2OC)c1OC,-12,15,85*,5,3,0
COc1ccccc1C=NNC(=O)c1ccccc1OCCOc1ccccc1,-4,1,75*,-18,-8,2
